PubChem BioAssay
Records with an inconclusive call do not appear. Active and inactive are the calls of the source.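 How the source made its calls, unless noted: active means normalized viability below 100% at a tested concentration; inactive means the rest.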

Legend:
[1] = growth inhibition of DIPG glioma cells, dose response, cell-based, SU-DIPG-XVII, MIPE5.0, CellTiter-Glo, qHTS (AID 1347060; cut-off not given, nearly all actives have AC50 up to about 26 µM;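 on AC50: cells exposed to compound for 48 hours before viability readout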); conditions: SU-DIPG-XVII viability, CellTiter-Glo ATP luminescence
[2] = growth inhibition of DIPG glioma cells, dose response, cell-based, JHH-DIPG-1, MIPE4.0, CellTiter-Glo, qHTS (AID 1347062; cut-off not given, nearly all actives have AC50 up to about 27 µM;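 on AC50: cells exposed to compound for two days before readout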); conditions: JHH-DIPG-1 viability, CellTiter-Glo ATP luminescence
[3] = growth inhibition of DIPG glioma cells, dose response, cell-based, SU-DIPG-IV, MIPE4.0, CellTiter-Glo, qHTS (AID 1347063; cut-off not given, nearly all actives have AC50 up to about 30 µM;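 further: compound exposure lasted 48 hours before the viability readout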); conditions: SU-DIPG-IV viability, CellTiter-Glo ATP luminescence
[4] = growth inhibition of DIPG glioma cells, dose response, cell-based, SU-DIPG-XIII, MIPE5.0, CellTiter-Glo, qHTS (AID 1347064; cut-off not given, nearly all actives have AC50 up to about 23 µM;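 on AC50: cells exposed to compound for 48 hours before the viability read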); conditions: SU-DIPG-XIII viability, CellTiter-Glo ATP luminescence
[5] = viability loss in pontine glioma line – cell-based, SU-DIPG-XXV, MIPE5.0, CellTiter-Glo, qHTS, dose response (AID 1347065; cut-off not given, nearly all actives have AC50 up to about 26 µM;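 further: cells exposed to compound for 48 hours before ATP readout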); conditions: CellTiter-Glo ATP luminescence
[6] = SU-DIPG-VI glioma cell viability, MIPE4.0 library, CellTiter-Glo luminescence, qHTS (AID 1347066; cut-off not given, nearly all actives have AC50 up to about 30 µM;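 further: cells exposed to compound for 48 hours before readout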); conditions: CellTiter-Glo ATP luminescence
[7] = JHH-DIPG-1 glioma cell viability, MIPE5.0 library, CellTiter-Glo luminescence, qHTS (AID 1347067; cut-off not given, nearly all actives have AC50 up to about 26 µM;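 further: cells exposed to compound for 48 hours before readout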); conditions: JHH-DIPG-1 glioma viability, CellTiter-Glo ATP luminescence
[8] = SU-DIPG-XXV glioma cell viability, MIPE5.0 library, qHTS (AID 1347068; cut-off not given, nearly all actives have IC50 up to about 30 µM;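 on IC50: cells exposed to compound for 48 hours before viability readout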)
[9] = sensitizers of A549 cells to miR-34 induction, primary screen, imaging, A549 dox-inducible miR-34, nuclei and caspase counts (AID 1347080;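 active means compounds whose cell count with miR-34 switched on is under 0.7 times the count with it off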); conditions: A549 miR-34 inducible, Hoechst nuclei count, 48 h
[10] = modifiers of HSF1 nuclear foci, imaging, Selleck Cancer Library (AID 1347162; in the data active means plate-normalised HSF1 focus index below about 0.46); conditions: human cells, at 10 µM; SSMD: measured here: HSF1 foci SSMD mean; cell count: measured here: cell number; plate-normalised HSF1 focus index: stronger effect = lower value
[11] = survival rescue of mitochondrial mutant cells in low glucose, primary screen, MELAS cybrids, Rieske KO mouse fibroblasts, CellTiter-Glo (AID 1508586;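 active means mean z-score across replicates of 1.96 or higher in either the MELAS or the Rieske mutant cell line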;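 further: z relative to plate mean and SD of compound and empty wells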)
[12] = ovarian cancer cell viability with rucaparib, profiling panel, oncology-focused library, rucaparib conditional (AID 1508598); conditions: patient-derived ovarian cancer cells, CellTiter-Glo viability, 144 h, stronger effect = lower value
[13] = growth inhibition of DIPG glioma cells, dose response, cell-based, SU-DIPG-XIII, MIPE4.0, CellTiter-Glo, qHTS (AID 1347061; cut-off not given, nearly all actives have AC50 up to about 37 µM;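 further: cells exposed to compound for 48 hours before readout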); conditions: SU-DIPG-XIII viability, CellTiter-Glo ATP luminescence
[14] = stronger effect = lower value, cell number ratio, induced over uninduced
[15] = measured here: relative caspase fold change +Dox/-Dox
[16] = measured here: total cells with miR-34 induction, stronger effect = lower value
[17] = measured here: total cells without miR-34 induction
[18] = MELAS cybrid survival, CellTiter-Glo 48 h, stronger effect = higher value
[19] = Rieske KO mouse fibroblast survival, CellTiter-Glo 72 h
[20] = at 0.000305 µM, OCI-C5x cells, with rucaparib 10 µM, 100% = cells with rucaparib alone
[21] = at 0.000305 µM, OCI-C5x cells, without rucaparib
[22] = at 0.000305 µM, OCI-P5x cells, with rucaparib 20 µM, 100% = cells with rucaparib alone
[23] = at 0.000305 µM, OCI-P5x cells, without rucaparib
[24] = at 0.00122 µM, OCI-C5x cells, with rucaparib 10 µM, 100% = cells with rucaparib alone
[25] = at 0.00122 µM, OCI-C5x cells, without rucaparib
[26] = at 0.00122 µM, OCI-P5x cells, with rucaparib 20 µM, 100% = cells with rucaparib alone
[27] = at 0.00122 µM, OCI-P5x cells, without rucaparib
[28] = at 0.00488 µM, OCI-C5x cells, with rucaparib 10 µM, 100% = cells with rucaparib alone
[29] = at 0.00488 µM, OCI-C5x cells, without rucaparib
[30] = at 0.00488 µM, OCI-P5x cells, with rucaparib 20 µM, 100% = cells with rucaparib alone
[31] = at 0.00488 µM, OCI-P5x cells, without rucaparib
[32] = at 0.0195 µM, OCI-C5x cells, with rucaparib 10 µM, 100% = cells with rucaparib alone
[33] = at 0.0195 µM, OCI-C5x cells, without rucaparib
[34] = at 0.0195 µM, OCI-P5x cells, with rucaparib 20 µM, 100% = cells with rucaparib alone
[35] = at 0.0195 µM, OCI-P5x cells, without rucaparib
[36] = at 0.0781 µM, OCI-C5x cells, with rucaparib 10 µM, 100% = cells with rucaparib alone
[37] = at 0.0781 µM, OCI-C5x cells, without rucaparib
[38] = at 0.0781 µM, OCI-P5x cells, with rucaparib 20 µM, 100% = cells with rucaparib alone
[39] = at 0.0781 µM, OCI-P5x cells, without rucaparib
[40] = at 0.313 µM, OCI-C5x cells, with rucaparib 10 µM, 100% = cells with rucaparib alone
[41] = at 0.313 µM, OCI-C5x cells, without rucaparib
[42] = at 0.313 µM, OCI-P5x cells, with rucaparib 20 µM, 100% = cells with rucaparib alone
[43] = at 0.313 µM, OCI-P5x cells, without rucaparib
[44] = at 1.25 µM, OCI-C5x cells, with rucaparib 10 µM, 100% = cells with rucaparib alone
[45] = at 1.25 µM, OCI-C5x cells, without rucaparib
[46] = at 1.25 µM, OCI-P5x cells, with rucaparib 20 µM, 100% = cells with rucaparib alone
[47] = at 1.25 µM, OCI-P5x cells, without rucaparib
[48] = at 5 µM, OCI-C5x cells, with rucaparib 10 µM, 100% = cells with rucaparib alone
[49] = at 5 µM, OCI-C5x cells, without rucaparib
[50] = at 5 µM, OCI-P5x cells, with rucaparib 20 µM, 100% = cells with rucaparib alone
[51] = at 5 µM, OCI-P5x cells, without rucaparib

Cc1cc(SCc2sc(-c3ccc(C(F)(F)F)cc3)nc2C)ccc1OCC(=O)O
inactive: outcome [1] | outcome [2] | outcome [3] | outcome [4] | outcome [5] | outcome [6] | outcome [7] | outcome [8]

CCc1cnn2c(NCc3ccc[n+]([O-])c3)cc(N3CCCC[C@H]3CCO)nc12
inactive: outcome [6]
active: AC50 [1] 37.2 nM | AC50 [2] 23.5 nM | AC50 [3] 18.7 nM | AC50 [4] 37.2 nM | AC50 [5] 29.5 nM | AC50 [7] 41.7 nM

COC(=O)Nc1ccc(-c2nc(N3CCOCC3)c3cnn(C4CCN(Cc5cccnc5)CC4)c3n2)cc1
active: AC50 [1] 5250 nM | AC50 [2] 6620 nM | AC50 [3] 235 nM | AC50 [4] 6610 nM | AC50 [5] 1480 nM | AC50 [6] 14800 nM | AC50 [7] 6610 nM | IC50 [8] 13200 nM

CC1(COc2ccc3c(c2)ncn3-c2ccc3cccc(N4CCC(N)CC4)c3n2)COC1
active: AC50 [1] 9340 nM | AC50 [2] 332 nM | AC50 [3] 1180 nM | AC50 [4] 10500 nM | AC50 [5] 8330 nM | AC50 [6] 23500 nM | AC50 [7] 13200 nM | IC50 [8] 26300 nM | viability [12, 48] 77.3% | viability [12, 49] 77.6% | viability [12, 50] 4.5% | viability [12, 51] 81.8%
1330: cell count [9, 16]
inactive: fold change [9, 14] 0.944 | plate-normalised HSF1 focus index [10] 0.92 | z-score [11, 18] 0.899 | viability [12, 20] 110% | viability [12, 21] 122% | viability [12, 22] 122% | viability [12, 23] 113% | viability [12, 24] 115% | viability [12, 25] 125% | viability [12, 26] 119% | viability [12, 27] 120% | viability [12, 28] 111% | viability [12, 29] 121% | viability [12, 30] 120% | viability [12, 31] 117% | viability [12, 32] 115% | viability [12, 33] 127% | viability [12, 34] 119% | viability [12, 35] 127% | viability [12, 36] 119% | viability [12, 37] 130% | viability [12, 38] 131% | viability [12, 39] 120% | viability [12, 40] 116% | viability [12, 41] 137% | viability [12, 42] 129% | viability [12, 43] 123% | viability [12, 44] 102% | viability [12, 45] 131% | viability [12, 46] 142% | viability [12, 47] 119%
1400: cell count [9, 17]
-3.35: z-score [11, 19]
1.21: fold change [9, 15]
7140: cell count [10]
-2.3: SSMD [10]

CC(/C=C1\SC(=S)N(CC(=O)O)C1=O)=C\c1ccccc1
inactive: outcome [1] | outcome [2] | outcome [3] | outcome [4] | outcome [5] | outcome [6] | outcome [7]

O=C(c1ccc(F)cc1)N1CCC[C@H](c2nc(-c3ccc(F)cc3)no2)C1
inactive: outcome [1] | outcome [2] | outcome [3] | outcome [4] | outcome [5] | outcome [6] | outcome [7] | outcome [8]

Cc1cc(CN2CCN(c3c(Br)cnc4nc(-c5ccc(N6CCN(C)CC6)cc5)[nH]c34)CC2)no1
active: AC50 [1] 1660 nM | AC50 [2] 7430 nM | AC50 [3] 5260 nM | AC50 [4] 3320 nM | AC50 [5] 1050 nM | AC50 [6] 14800 nM | AC50 [7] 2630 nM | IC50 [8] 8330 nM
inactive: fold change [9, 14] 1.05 | z-score [11, 18] -0.545
3250: cell count [9, 17]
3400: cell count [9, 16]
-0.677: z-score [11, 19]
0.921: fold change [9, 15]

C/C(=N\NC(=S)N1CCC1)c1ccccn1
active: AC50 [1] 9.34 nM | AC50 [2] 1480 nM | AC50 [3] 10.5 nM | AC50 [4] 23.5 nM | AC50 [5] 13.2 nM | AC50 [6] 9350 nM

CN1CCN(CCOc2cc(OC3CCOCC3)c3c(Nc4c(Cl)ccc5c4OCO5)ncnc3c2)CC1
active: viability [12, 20] 98.7% | viability [12, 21] 98.5% | viability [12, 22] 98.8% | viability [12, 25] 98.2% | viability [12, 27] 90.6% | viability [12, 28] 97.5% | viability [12, 29] 94.4% | viability [12, 31] 91.3% | viability [12, 33] 94.6% | viability [12, 34] 96.6% | viability [12, 35] 89% | viability [12, 37] 94.2% | viability [12, 38] 82.4% | viability [12, 39] 83% | viability [12, 41] 95.8% | viability [12, 42] 69% | viability [12, 43] 72.2% | viability [12, 44] 91.7% | viability [12, 45] 87.9% | viability [12, 46] 58.9% | viability [12, 47] 64.4% | viability [12, 48] 32.8% | viability [12, 49] 53.2% | viability [12, 50] 5.51% | viability [12, 51] 52.2%
1330: cell count [9, 17]
1: fold change [9, 15]
-0.384: z-score [11, 19]
-0.947: SSMD [10]
inactive: outcome [1] | outcome [13] | outcome [5] | outcome [7] | outcome [8] | fold change [9, 14] 0.876 | plate-normalised HSF1 focus index [10] 0.94 | z-score [11, 18] 0.931 | viability [12, 23] 104% | viability [12, 24] 107% | viability [12, 26] 102% | viability [12, 30] 102% | viability [12, 32] 107% | viability [12, 36] 105% | viability [12, 40] 104%
1170: cell count [9, 16]
7430: cell count [10]

O=C(O)[C@H](CC(=O)N1C[C@H]2CCCC[C@H]2C1)Cc1ccccc1
inactive: outcome [1] | outcome [2] | outcome [3] | outcome [4] | outcome [5] | outcome [6] | outcome [7] | outcome [8]
